Compound activity deposited in PubChem by National Center for Advancing Translational Sciences (NCATS).
Sampled rows, rich in hits. Any-hit rate of the full collection: about 1.8%.
TrxR1 substrate: qHTS Assay for Substrates of Mammalian Selenoprotein Thioredoxin Reductase 1 (TrxR1): qHTS | Thioredoxin reductase 1, cytoplasmic (Rattus norvegicus), O89049 | purified TrxR1 substrate turnover, NADPH consumption readout | Potency, µM (series often up to 114 µM), inactives show top-dose activity change, negative = substrate turnover | hit rate 0.01% among 390,000; also: % is scaled to controls: 0 for no effect and ±100 for the full control effect; nearly all actives have a fitted effect of over 50% in size
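Rat TrxR1, dispensed at 90 nM, was prereduced with 400 uM NADPH (final) for 5 min at ~22 deg C, then incubated with compound 15 min before 400 uM selenite. A first-read NADPH fluorescence drop versus no-compound background flagged substrates.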
VDR inhibitor: Inhibitors of the vitamin D receptor (VDR): qHTS; hit rate 0.93% among 400,000; VDR-SRC2-3 peptide fluorescence polarization, 2 h; Potency, µM, for the others: max response, negative = inhibition, usual class: inhibitors; Vitamin D3 receptor (Homo sapiens), P11473; also: % is scaled to controls: 0 for no effect and ±100 for the full control effect
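Inhibition of the VDR/SRC2-3 peptide interaction is quantified by fluorescence polarization. Compounds (23 nl, pintool) incubate with the reagents for 2 hours at ambient room temperature.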
Vif-A3G inh: qHTS for Inhibitors of Vif-A3G Interactions: qHTS; AID 602310, 2012; Potency, µM (doses to about 46.1 µM), for inactives: at the highest dose activity, negative = active, most hits filed as inhibitors; DNA dC->dU-editing enzyme APOBEC-3G (Homo sapiens), Q9HC16; HeLa A3G-eYFP + Vif (tagged APOBEC3G with the HIV-1 protein that degrades it), YFP fluorescence, overnight; hit rate 0.076% among 410,000; also: % is scaled to controls: 0 for no effect and ±100 for the full control effect; nearly all actives have a fitted effect of over 60% in size
Target sequence (Q9HC16 whole entry, looked up): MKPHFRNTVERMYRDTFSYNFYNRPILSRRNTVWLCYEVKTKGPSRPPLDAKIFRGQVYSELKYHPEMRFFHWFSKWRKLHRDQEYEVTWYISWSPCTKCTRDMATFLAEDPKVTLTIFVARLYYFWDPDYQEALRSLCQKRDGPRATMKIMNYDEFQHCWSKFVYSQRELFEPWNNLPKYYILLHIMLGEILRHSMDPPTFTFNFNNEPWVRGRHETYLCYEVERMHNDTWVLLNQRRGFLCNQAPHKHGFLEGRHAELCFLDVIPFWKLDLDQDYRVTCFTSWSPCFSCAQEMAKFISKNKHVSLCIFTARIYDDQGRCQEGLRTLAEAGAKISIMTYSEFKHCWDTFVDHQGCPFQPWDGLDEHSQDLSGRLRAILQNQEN
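Read-out is eYFP fluorescence (Ex 488/Em 500-530) from Vif-expressing HeLa A3G-eYFP cells; more signal means A3G escaped Vif-mediated degradation. Cells plated overnight, compound pinned in, incubated overnight at 37 deg C.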
TrxR1 inh: qHTS Assay for Inhibitors of Mammalian Selenoprotein Thioredoxin Reductase 1 (TrxR1): qHTS. Thioredoxin reductase 1, cytoplasmic (Rattus norvegicus), O89049. recombinant rTrxR1, NADPH fluorescence consumption, selenite substrate. Potency, µM (top dose mostly 114 µM), for the others: at the highest dose activity change, negative = inhibition, hits mostly inhibitors. hit rate 1% among 390,000. AID 588453, 2011; also: % is scaled to controls: 0 for no effect and ±100 for the full control effect; nearly all actives have a fitted effect of over 65% in size
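Rat TrxR1 (90 nM in the dispensed reagent) was pre-reduced with 400 uM NADPH for 5 min at room temperature, then incubated with compound for 15 min. After 400 uM selenite was added, NADPH fluorescence (Ex 340/Em 450 nm) was followed for 8 min.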
Vif-APOBEC3F blk: qHTS for Inhibitors of Vif-A3F Interactions: qHTS | HeLa A3F-eYFP + Vif (tagged APOBEC3F with the HIV-1 protein that degrades it), YFP fluorescence increase | Potency, µM (highest dose often 46.1 µM), without a hit: top-dose activity, negative = active | AID 602313, 2012 | hit rate 0.2% among 390,000; also: % of control where 0% means no effect; nearly all actives have a fitted effect of over 65% in size
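HeLa cells stably expressing A3F-eYFP plus Vif, plated and incubated overnight at 37 deg C, then exposed to compounds overnight at 37 deg C. Blocked degradation read as raised yellow fluorescence (Ex 488/Em 500-530).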
Numbers without * were called inactive; ? = inconclusive; · = not tested or not shown; [ ] = remark or other dose. Calls follow the shape of the dose curve; as a rule, active = well fitted curve in the direction sought with a large enough effect; inconclusive = small, poorly fitted or top-dose-only effect, or another doubt; inactive = no such curve, though single readings can be large; an effect the other way counts as inactive or inconclusive. Potency is read from the fitted curve at half-maximal effect.

SMILES	TrxR1 substrate	VDR inhibitor	Vif-A3G inh	TrxR1 inh	Vif-APOBEC3F blk
CCOC(=O)Cn1cc(/C=C/[N+](=O)[O-])c2ccccc21	-9%	?	-29%	?	?
O=C(NC1CC1)c1ccc2nc(-c3ccco3)c(-c3ccco3)nc2c1	-2%	?	5%	2.5µM*	·
CN(C)CC/C=C1\c2ccccc2COc2ccc(CC(=O)O)cc21	·	0%	·	·	·
COc1ccc(CNC(=O)CSCc2ccc(C)cc2)c(OC)c1	3%[57.1 µM]	9%	-1%	25%[57.1 µM]	-1%
O=c1oc2ccc(F)cc2cc1-c1nc(-c2cccs2)no1	0%	0%	-3%	23%	-1%
COC(=O)c1ccccc1NC(=O)c1cnn2c1NC(=C1CC1)C=C2C(F)F	49%	·	0%	?	·
CN1C(=O)/C(=C/c2ccccc2OCc2ccc(F)cc2)N(C)C1=S	2%	-8%	-3%	16%	3.5µM*
O=C1c2ccccc2C(=O)C1c1ccc(Br)cc1	-14%	14%	2%	-21%	6%
Cc1cnc(CNc2ncnc3ccc(-c4ccccc4C(F)(F)F)cc23)cn1	·	-29%	·	·	·
Fc1ccc(/C=C/c2ccc3ccccc3n2)cc1	-15%	·	4%	?	·
CC(C)C[C@H](NC(=O)[C@@H]1CCCN1C(=O)[C@H](Cc1ccccc1)NC(=O)[C@H](C)NC(=O)[C@H](CCC(=O)O)NC(=O)[C@H](C)NC(=O)[C@H](CO)NC(=O)[C@H](CCC(=O)O)NC(=O)[C@H](CC(=O)O)NC(=O)[C@H](CCC(=O)O)NC(=O)[C@H](C)NC(=O)CNC(=O)[C@H](CC(N)=O)NC(=O)[C@@H]1CCCN1C(=O)[C@H](Cc1ccc(O)cc1)NC(=O)[C@@H](NC(=O)[C@H](CCCCN)NC(=O)[C@@H](NC(=O)[C@@H]1CCCN1C(=O)[C@@H](N)CCCNC(=N)N)C(C)C)C(C)C)C(=O)N[C@@H](CCC(=O)O)C(=O)N[C@@H](Cc1ccccc1)C(=O)O	·	-4%	·	·	·
CCc1cc(SC#N)cc(C)c1N	-1%	-22%	0%	5%	-29%
O=Cc1cc(OCc2ccccc2)ccc1[B-](F)(F)F	-2%	20µM*	0%	6%	8%
O=c1[nH]c2c(-c3nc(-c4ccc(Cl)cc4)cs3)c(O)cn2c2ccccc12	-5%	·	-2%	24%[0.0914 µM]	·
CCCCN(C(=O)c1ccc([N+](=O)[O-])s1)c1c(N)n(CCCC)c(=O)[nH]c1=O	-1%	6%	-17%	-3%	13µM*
CCC(/C=C1\Sc2ccc(OC)cc2N1CC)=C\c1sc2ccc(OC)cc2[n+]1CCCS(=O)(=O)[O-]	3%	?	4%	47%	2%
NCCNc1cccc2ccccc12	·	50µM*	·	·	·
CCOc1ccc(C2=CSC3=NCCN23)cc1[N+](=O)[O-]	6%[57.1 µM]	-25%	-3%	13%	14%
Cc1ccccc1N=Cc1cccc(O)c1O	?	14µM*	-15%	71µM*	3%
Cc1ccc(C(=O)O)cc1NC(=S)NC(=O)c1ccc(-c2ccccc2)cc1	1%	-7%	1%	40µM*	19%
COc1ccc(OC)c2c(/C=C/c3c(C)[nH]c4ccccc34)ccnc12	0%	·	0%	4%	·
CCN(CC)CCN(C(=O)CCS(=O)(=O)c1ccccc1)c1nc2c(C)cc(C)cc2s1	-3%	-22%	-16%	?	4%
CCOc1ccc(C2C(C(=O)c3ccc(C)o3)=C(O)C(=O)N2CCN2CCOCC2)cc1OC (centres undefined)	-7%	-3%	2%	56µM*	-3%
CCc1ccccc1NC(=O)Nc1cc(C(=O)NCc2cccc(F)c2)ccc1N1CCCC1	6%[57.1 µM]	6%	-9%	14%[57.1 µM]	-12%
COC(=O)c1ccc(/C=C/C(=O)OCC(=O)Nc2ncc(Cl)cc2Cl)cc1	-2%	14%	0%	-2%	4%
O=C1C(Br)=C(c2ccccc2)C(c2ccccc2)=C1c1ccccc1	-8%	?	-8%	0.71µM*	6%
CCN1/C(=C/C=C2/SC(=Nc3cccc4ncccc34)N(C)C2=O)Sc2ccccc21	0%	-8%	-22%	11%	3.5µM*
